# Bioassay records as filed in PubChem BioAssay.
# An excerpt weighted towards active compounds, which were near 7.5% of everything screened.
# VP16 counter: VP16 counterscreen qHTS for inhibitors of ROR gamma transcriptional activity | Drosophila S2 Gal4-VP16 UAS-luciferase, luminescence, 20 h | hit rate 3.5% among 310,000 | Potency, µM (highest dose often 53.6 µM), for inactives: top-dose activity, negative = inhibition, most hits filed as inhibitors;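 also: Gal4-VP16 expression switched on by copper sulfate through the metallothionein promoter; potency is read from the fitted curve at half-maximal effect; nearly all actives have a fitted effect of over 50% in size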
# TSHR antag: Antagonists of the Thyroid Stimulating Hormone Receptor: HTS campaign; TSHR-expressing cells, TSH-stimulated cAMP HTRF, 2 h; stronger effect = lower value; activity change, negative = inhibition, % at 11.5 µM; hit rate 0.2% among 330,000;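 active = activity change below a set negative limit, meaning inhibition stronger than a set level, cut at about -70% in these data; inconclusive = activity change between two set negative limits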
#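 Read-out is FRET at 665 nm (cryptate excitation 337 nm) from a cryptate-tagged anti-cAMP antibody, competed by cell cAMP against cAMP-d2. Compounds are tested on freshly harvested TSHR cells challenged with 4nM TSH (EC80) for 2 hours at 37 deg C.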
# RORgamma inh: qHTS for inhibitors of ROR gamma transcriptional activity; Drosophila S2 Gal4-RORgamma UAS-luciferase reporter, 20 h; Potency, µM (doses to about 53.6 µM), inactives show at the highest dose activity change, negative = inhibition, usual class: inhibitors; hit rate 5.4% among 310,000; AID 2551, 2010; also: potency is read from the fitted curve at half-maximal effect; nearly all actives have a fitted effect of over 60% in size
#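 Luminescence from a UAS-regulated Photinus luciferase reporter in stably transfected Drosophila Schneider cells is measured; decreased signal marks ROR gamma inhibition. Fusion expression is induced by 700 uM copper sulfate for 20 hr.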
# B2AR arrestin: qHTS assay of beta-arrestin-biased ligands of beta2-adrenergic receptor; hit rate 0.02% among 330,000; beta-arrestin recruitment to beta2AR, cell-based reporter; Beta-2 adrenergic receptor (Homo sapiens), P07550; Potency, µM (doses to about 46.1 µM), without a hit: at the top dose activation, usual class: activators;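 also: potency is read from the fitted curve at half-maximal effect; 0% = DMSO controls and full agonism = EC100 isoproterenol or metaproterenol; nearly all actives have a fitted effect of over 65% in size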
# Target sequence (P07550 whole entry, looked up): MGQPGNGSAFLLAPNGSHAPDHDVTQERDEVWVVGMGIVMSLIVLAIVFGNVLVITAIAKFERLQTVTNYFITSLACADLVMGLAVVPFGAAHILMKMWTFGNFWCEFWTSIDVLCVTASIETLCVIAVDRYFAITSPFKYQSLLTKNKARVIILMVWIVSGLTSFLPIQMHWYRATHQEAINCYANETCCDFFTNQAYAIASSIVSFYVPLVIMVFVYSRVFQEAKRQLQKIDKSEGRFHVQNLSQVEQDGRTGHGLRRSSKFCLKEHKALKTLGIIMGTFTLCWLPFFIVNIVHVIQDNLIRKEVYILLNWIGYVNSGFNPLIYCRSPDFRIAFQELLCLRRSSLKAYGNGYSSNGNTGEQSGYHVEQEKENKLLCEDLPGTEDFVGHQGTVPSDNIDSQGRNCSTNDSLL
# ELG1 DNA repair: qHTS screen for small molecules that inhibit ELG1-dependent DNA repair in human embryonic kidney (HEK293T) cells expressing luciferase-tagged ELG1. hit rate 2.3% among 330,000. HEK293T ELG1-luciferase reporter, luminescence, 16 h; DNA damage induced by 5-fluorouridine. Potency, µM (doses to about 46.1 µM), for the others: top-dose activity change, negative = inhibition, actives largely listed as inhibitors; also: potency is read from the fitted curve at half-maximal effect; nearly all actives have a fitted effect of over 55% in size
#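 Overnight (16 hr) co-exposure of 2,000 cells/well to 5-fluorouridine and compound at 37 °C preceded detection. Luciferase was quantified via ONE-Glo luminescence; loss of signal denotes inhibition.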
# * hit, by the source's call; ? = inconclusive; . = no result given; [ ] = remark or other dose. Unless noted, calls follow the shape of the dose curve; as a rule, active = well fitted curve in the direction sought with a large enough effect; inconclusive = small, poorly fitted or top-dose-only effect, or another doubt; inactive = no such curve, though single readings can be large; an effect the other way counts as inactive or inconclusive. Unless noted, % is scaled to controls: 0 for no effect and ±100 for the full control effect.
SMILES,VP16 counter,TSHR antag,RORgamma inh,B2AR arrestin,ELG1 DNA repair
O=C(NCCCc1ccccc1)c1ccc(-n2cncn2)c([N+](=O)[O-])c1,.,-1,.,0%,-10%
Cc1ccc(-c2c(C(=O)N/N=C/c3ccc(C)o3)nnn2-c2nonc2N)cc1,11µM*,4,7.9µM*,2%,1%
O=C(Nc1nccs1)c1ccc(-c2ccc(Cl)cc2Cl)o1,5µM*,-12,3.5µM*,-1%,?
O=C(NNC(=S)NC(=O)c1ccccc1[N+](=O)[O-])c1ccccc1,7%,-3,15%,0%,-4%
S=C(N/N=C/c1ccccc1Cl)Nc1ccccc1,0%,41,0.71µM*,9%,11µM*
O=C(COc1ccccc1)Nc1nc(-c2ccc(S(=O)(=O)N3CCOCC3)cc2)cs1,-12%,1,17%,-1%,?
CC(C)NC(=O)c1onc(CSc2cccc3ccccc23)c1C(=O)O,?,-7,18µM*,1%,-1%
O=C(CN1CCCc2ccccc21)N/N=C/c1ccccc1O,0.32µM*,-4,0.25µM*,0%,?
CC(C)=CCC/C(C)=C/CNC(=O)C[C@H]1C[C@H](C(=O)N(C(C)C)C(C)C)[C@@]2(C)c3[nH]c4cc(CCC(=O)N(C)C)ccc4c3CCN2C1=O,.,-3,.,0%,?
CCOC(=O)c1c(C)n(-c2ccc(C)cc2)c2ccc(OCC(O)CNCCCO)cc12 (stereo unspecified),?,27,7.1µM*,-1%,12%
COC(=O)C(Cc1ccc(O)cc1)NC(=O)C(CC(=O)OC(C)(C)C)NC(=O)OC(C)(C)C (stereo unspecified),13%,-9,7%,0%,0%
Cc1ccc(C(C)C)c(OCC(=O)Nc2ccc(Cl)cn2)c1,-13%,5,1%,0%,-13%
CN(C)c1ccc(/C=N/NC(=S)NCc2ccco2)cc1,5µM*,0,1.8µM*,0%,16%
COc1cc(-c2nc3c4ccccc4nc(=S)n3[nH]2)cc(OC)c1OC,1.4µM*,15,1.4µM*,-1%,1%
C=CCNC(=S)N/N=C(\C)c1ccc(-n2ccnc2)cc1,7.1µM*,3,3.2µM*,9%,-10%
COc1ccc(-c2nnc(NC(=O)c3ccc(F)cc3)o2)cc1,?,-7,0.11µM*,-2%,?
CC(=O)N1c2ccc(S(=O)(=O)N(C)CC(=O)Nc3ccccc3C)cc2CC1C (stereo unspecified),-11%,24,2%,-1%,16µM*
CCOc1ccc(C(NC(=O)c2ccco2)c2ccc(OC)c(OC)c2)cc1 (stereo unspecified),5%,8,3%,4%,2%
CCOC(=O)N/N=C1/C[C@@H](O)[C@@H](O)[C@@H]2[C@@H]3C(=O)N(CC)C(=O)[C@H]3CC[C@@H]12,0%[10 µM],.,3%[10 µM],.,.
Cc1nn(C)c(C)c1CNC(=O)c1cnn2c1NC(c1ccccc1)CC2C(F)(F)F (stereo unspecified),0%,0,40%,2%,-4%
O=S(=O)(c1ccc(N2CCN(S(=O)(=O)c3ccc4c(c3)OCCO4)CC2)nc1)N1CCCC1,10%,-5,?,0%,8.2µM*
CCCCC(=O)Nc1cccc(-c2nc3ncccc3o2)c1,1%,-8,33%[10 µM],0%,-27%
Cn1ncc(Br)c1C(=O)NC1CCCCC1,6%,-1,-5%,0%,-11%
Cc1ccc(NC(=O)Cn2ccc(=O)[nH]c2=O)cc1,8%,8,27%,0%,?
CC1CCCC(C)N1NC(=S)Nc1ccc(OC(F)F)cc1 (stereo unspecified),6.3µM*,22,3.2µM*,0%,1%
SMILES,VP16 counter,TSHR antag,RORgamma inh,B2AR arrestin,ELG1 DNA repair
O=C(/C=C/c1cccc(Cl)c1)c1nc2ccccc2[nH]1,?,-4,3.2µM*,-1%,?
C[C@](N)(COP(=O)(O)O)C(=O)O,-16%,.,-15%,.,.
CCOc1cc(CNc2ccc(N3CCCCC3)cc2)cc(Br)c1OCC(=O)NC(C)(C)C,-27%,-4,-33%,-1%,-20%
COc1ccc(CNc2nc(-c3cccc(C#N)c3)nc3ccccc23)c(OC)c1,-8%,.,?,.,.
CCC/C=C(\CCC)C(NC(=O)C(C)(C)C)c1ccc(C(=O)OC)cc1 (stereo unspecified),-9%,.,17%,.,.
COc1ccc(C(=O)NN)cc1,-11%,-1,?,0%,?
C/C(=N\Nc1nnc2c3ccccc3n(C)c2n1)c1ccc(C)o1,5%,-4,-40%,9%,16µM*
C=CCn1c(-c2ccccc2)c[nH]c1=S,?,45,-29%,?,?
CCNC(=S)NNC(=O)c1csc(C(C)C)c1,-5%,33,41%,0%,?
COc1ccc(OC)c(NC(=O)CSc2nnc(NC(=O)c3ccco3)s2)c1,-12%,8,17%,0%,-14%
Cn1c(/C=C/c2ccc(Cl)cc2Cl)c([N+](=O)[O-])c(=O)n(C)c1=O,?,8,11µM*,0%,?
C[C@H](CO)N1C[C@H](C)[C@@H](CN(C)C(=O)Nc2ccc(C(F)(F)F)cc2)Oc2c(NC(=O)Nc3ccc(C(F)(F)F)cc3)cccc2C1=O,.,-21,.,-1%,16µM*
Cc1nn(-c2ccccc2)c(C)c1/C=N/NC(=O)c1cc(-c2ccc(Br)s2)[nH]n1,-1%[0.365 µM],-13,?,0%,8.2µM*
CCCN1CCN(CCCNC(=O)c2cc3c(s2)-c2c(C)cccc2OC3)CC1,6%,3,9%,0%,6%
CCN(CC)C(=O)c1[nH]cnc1C(=O)N[C@@H](Cc1ccccc1)C(=O)OC(C)(C)C,?,31,10µM*,0%,0%
CCn1c(=NC(=O)CSC(C)=O)sc2cc(OC)ccc21,?,-42,10µM*,-1%,-28%
CC(C)CNC(=O)C(=O)NN=C1CCCCCC1,-7%,1,-2%,-1%,21%
C=C1CCC2C(CC2(C)C)C(=C)CC/C1=N/O (stereo unspecified),2%,.,-10%,.,.
COCCn1c(/C=C/c2ccccc2)nc2ccccc21,?,-9,11µM*,0%,?
O=C(NC(=S)Nc1ccc(S(=O)(=O)N2CCCC2)cc1)c1cccs1,13µM*,-13,4.5µM*,-1%,?
Cc1c(-c2ccccc2)oc2c(C(=O)N3CCN(c4ccc([N+](=O)[O-])cc4)CC3)cccc2c1=O,-1%,10,19%,0%,3.3µM*
CCn1cc(C(=O)O)c(=O)c2cnc(N3CCN(C(=S)Nc4ccccc4Cl)CC3)nc21,0%,-7,-9%,-1%,12µM*
